This is one part of a sample in which the strongest signals are shown more often than they occur.
Assays:
Assay in all cases: glycan array binding signal (z-score within array); higher = stronger binding
Details in all cases: glycan notation: IUPAC condensed, linker removed
[1] = target: Fuc(a1-2)Gal
In short: (§1)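 Arrays were curated from the Consortium for Functional Glycomics database, 3228 in total, and kept only where the protein sequence was available. Binding is expressed as a within-array Z-score. This score was averaged across arrays of the same protein sequence at different concentrations or buffers and across linkers, and negative values can be read as non-binding.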

[2] = target: Fuc(a1-2)Gal(b1-3)GalNAc(a1-3)[Fuc(a1-2)]Gal(b1-4)GlcNAc
In short: as §1

[3] = target: Fuc(a1-2)Gal(b1-3)GlcNAc(b1-3)[Neu5Ac(a2-6)Gal(b1-4)GlcNAc(b1-6)]Gal(b1-4)Glc
In short: as §1

[4] = target: Fuc(a1-2)Gal(b1-4)GlcNAc(b1-2)Man(a1-3)[Fuc(a1-2)Gal(b1-4)GlcNAc(b1-2)Man(a1-6)]Man(b1-4)GlcNAc(b1-4)GlcNAc
In short: as §1

[5] = target: Fuc(a1-2)Gal(b1-4)GlcNAc(b1-3)[Fuc(a1-3)[Gal(b1-4)]GlcNAc(b1-6)]Gal(b1-4)Glc
In short: as §1

[6] = target: Fuc(a1-2)Gal(b1-4)GlcNAc(b1-6)GalNAc
In short: as §1

[7] = target: Fuc(a1-2)[Gal(a1-3)]Gal(b1-4)GlcNAc(b1-6)GalNAc
In short: as §1

[8] = target: Fuc(a1-2)[GalNAc(a1-3)]Gal(b1-3)GalNAc(b1-3)Gal(a1-4)Gal(b1-4)Glc
In short: as §1

[9] = target: Fuc(a1-2)[GalNAc(a1-3)]Gal(b1-3)GlcNAc(b1-2)Man(a1-3)[Fuc(a1-2)[GalNAc(a1-3)]Gal(b1-3)GlcNAc(b1-2)Man(a1-6)]Man(b1-4)GlcNAc(b1-4)[Fuc(a1-6)]GlcNAc
In short: as §1

[10] = target: Fuc(a1-2)[GalNAc(a1-3)]Gal(b1-4)GlcNAc(b1-2)Man
In short: as §1

[11] = target: Fuc(a1-3)[Gal(b1-4)]GlcNAc(b1-3)Gal(b1-4)[Fuc(a1-3)]GlcNAc
In short: as §1

[12] = target: Fuc(a1-3)[Gal(b1-4)]GlcNAc(b1-3)GalNAc
In short: as §1

[13] = target: Fuc(a1-3)[Gal(b1-4)]GlcNAc(b1-6)[Gal(b1-3)GlcNAc(b1-3)]Gal(b1-4)Glc
In short: as §1

[14] = target: Gal(a1-3)Gal(b1-3)GlcNAc(b1-6)GalNAc
In short: as §1

[15] = target: Gal(a1-3)[Gal(a1-4)]Gal(b1-4)GlcNAc
In short: as §1

[16] = target: Gal(a1-6)Glc
In short: as §1

[17] = target: Gal(b1-3)GalNAc(b1-3)Gal
In short: as §1

[18] = target: Gal(b1-3)GlcNAc(b1-2)Man(a1-3)[Gal(b1-3)GlcNAc(b1-2)Man(a1-6)]Man(b1-4)GlcNAc(b1-4)[Fuc(a1-6)]GlcNAc
In short: as §1

[19] = target: Gal(b1-3)GlcNAc(b1-3)Gal(b1-4)GlcNAc(b1-6)[Gal(b1-3)GlcNAc(b1-3)]Gal(b1-4)Glc
In short: as §1

[20] = target: Gal(b1-4)GlcNAc
In short: as §1

[21] = target: Gal(b1-4)GlcNAc(a1-6)Gal(b1-4)GlcNAc
In short: as §1

[22] = target: Gal(b1-4)GlcNAc(b1-2)Man(a1-3)[GlcNAc(b1-2)Man(a1-6)]Man(b1-4)GlcNAc(b1-4)GlcNAc
In short: as §1

[23] = target: Gal(b1-4)GlcNAc(b1-3)[Fuc(a1-3)GlcNAc(b1-6)]Gal(b1-4)Glc
In short: as §1

[24] = target: Gal(b1-4)GlcNAc(b1-6)Gal(b1-4)GlcNAc
In short: as §1

[25] = target: Gal3S(b1-4)[Fuc(a1-3)]Glc6S
In short: as §1

[26] = target: Gal3S(b1-4)[Fuc(a1-3)]GlcNAc
In short: as §1

[27] = target: Gal6P(b1-4)GlcNAc
In short: as §1

[28] = target: Gal6S(b1-3)GlcNAc
In short: as §1

[29] = target: Gal6S(b1-4)Glc6S
In short: as §1

[30] = target: GalNAc(a1-3)GalNAc(b1-3)Gal(a1-4)Gal(b1-4)Glc
In short: as §1

[31] = target: GalNAc(b1-4)GlcNAc
In short: as §1

[32] = target: GalNAc(b1-4)GlcNAc(b1-2)Man(a1-3)[GalNAc(b1-4)GlcNAc(b1-2)Man(a1-6)]Man(b1-4)GlcNAc(b1-4)GlcNAc
In short: as §1

[33] = target: GalNAc3S(b1-4)GlcNAc3S
In short: as §1

[34] = target: Glc(b1-4)Glc
In short: as §1

[35] = target: GlcNAc(b1-2)Man(a1-3)[GlcNAc(b1-4)][GlcNAc(b1-2)Man(a1-6)]Man(b1-4)GlcNAc(b1-4)GlcNAc
In short: as §1

[36] = target: GlcNAc(b1-2)[GlcNAc(b1-6)]Man(a1-6)[GlcNAc(b1-4)][GlcNAc(b1-2)Man(a1-3)]Man(b1-4)GlcNAc(b1-4)GlcNAc
In short: as §1

[37] = target: GlcNAc(b1-3)Gal(b1-4)GlcNAc(b1-3)Gal(b1-4)GlcNAc(b1-2)[GlcNAc(b1-3)Gal(b1-4)GlcNAc(b1-3)Gal(b1-4)GlcNAc(b1-6)]Man(a1-6)[GlcNAc(b1-3)Gal(b1-4)GlcNAc(b1-3)Gal(b1-4)GlcNAc(b1-2)Man(a1-3)]Man(b1-4)GlcNAc(b1-4)[Fuc(a1-6)]GlcNAc
In short: as §1

[38] = target: GlcNAc(b1-3)Gal(b1-4)GlcNAc(b1-3)Gal(b1-4)GlcNAc(b1-3)GalNAc
In short: as §1

[39] = target: GlcNAc(b1-6)GalNAc
In short: as §1

[40] = target: Kdn(a2-3)Gal(b1-4)Glc
In short: as §1

[41] = target: Man(a1-2)Man(a1-3)[Man(a1-2)Man(a1-6)]Man(a1-6)[Man(a1-2)Man(a1-2)Man(a1-3)]Man(b1-4)GlcNAc(b1-4)GlcNAc
In short: as §1

[42] = target: Man(a1-2)Man(a1-6)[Man(a1-3)]Man(a1-6)[Man(a1-2)Man(a1-2)Man(a1-3)]Man
In short: as §1

[43] = target: Man(a1-3)[Man(a1-6)]Man(a1-6)[Man(a1-3)]Man
In short: as §1

[44] = target: Man(a1-6)Man
In short: as §1

[45] = target: Neu5Ac(a2-3)Gal(b1-3)GlcNAc(b1-2)Man(a1-3)[Neu5Ac(a2-3)Gal(b1-3)GlcNAc(b1-2)Man(a1-6)]Man(b1-4)GlcNAc(b1-4)GlcNAc
In short: as §1

[46] = target: Neu5Ac(a2-3)Gal(b1-3)GlcNAc6S
In short: as §1

[47] = target: Neu5Ac(a2-3)Gal(b1-4)GlcNAc(b1-3)Gal(b1-3)GlcNAc
In short: as §1

[48] = target: Neu5Ac(a2-3)Gal(b1-4)GlcNAc6S
In short: as §1

[49] = target: Neu5Ac(a2-6)Gal(b1-4)GlcNAc(b1-2)Man(a1-3)Man(b1-4)GlcNAc(b1-4)GlcNAc
In short: as §1

[50] = target: Neu5Ac(a2-6)Gal(b1-4)GlcNAc(b1-2)Man(a1-3)[Man(a1-6)]Man(b1-4)GlcNAc(b1-4)GlcNAc
In short: as §1

[51] = target: Neu5Ac(a2-6)GlcNAc(b1-4)GlcNAc(b1-4)GlcNAc
In short: as §1

[52] = target: Neu5Ac(a2-8)Neu5Ac(a2-3)Gal(b1-3)GalNAc(b1-4)[Neu5Ac(a2-8)Neu5Ac(a2-3)]Gal(b1-4)Glc
In short: as §1

[53] = target: Neu5Ac(a2-8)Neu5Ac(a2-3)[Gal(b1-3)GalNAc(b1-4)]Gal(b1-4)Glc
In short: as §1

[54] = target: Neu5Gc(a2-3)Gal(b1-4)[Fuc(a1-3)]GlcNAc
In short: as §1

B1: AT1G77380(17) (Arabidopsis thaliana), Q39134 (protein)
chain: MVQNHQTVLAVDMPQTGGSKYLDDDGKNKRTGSVWTASAHIITAVIGSGVLSLAWATAQLGWLAGPVVMLLFSAVTYFTSSLLAACYRSGDPISGKRNYTYMDAVRSNLGGVKVTLCGIVQYLNIFGVAIGYTIASAISMMAIKRSNCFHKSGGKDPCHMNSNPYMIAFGLVQILFSQIPDFDQLWWLSILAAVMSFTYSSAGLALGIAQVVVNGKVKGSLTGISIGAVTETQKIWRTFQALGDIAFAYSYSIILIEIQDTVKSPPSEEKTMKKATLVSVSVTTMFYMLCGCMGYAAFGDLSPGNLLTGFGFYNPYWLLDIANAAIVIHLIGAYQVYCQPLFAFIEKQASIQFPDSEFIAKDIKIPIPGFKPLRLNVFRLIWRTVFVIITTVISMLLPFFNDVVGLLGALGFWPLTVYFPVEMYIAQKKIPRWSTRWVCLQVFSLGCLVVSIAAAAGSIAGVLLDLKSYKPFRSEY
- glycan array binding signal (z-score) [1]: 2.99
- glycan array binding signal (z-score) [2]: 2.89
- glycan array binding signal (z-score) [3]: -0.856
- glycan array binding signal (z-score) [4]: -0.43
- glycan array binding signal (z-score) [5]: 2.76
- glycan array binding signal (z-score) [6]: -0.513
- glycan array binding signal (z-score) [7]: -0.886
- glycan array binding signal (z-score) [8]: 4.03
- glycan array binding signal (z-score) [9]: -0.716
- glycan array binding signal (z-score) [10]: 1.32
- glycan array binding signal (z-score) [11]: -0.28
- glycan array binding signal (z-score) [12]: 0.285
- glycan array binding signal (z-score) [13]: 2.75
- glycan array binding signal (z-score) [14]: -0.733
- glycan array binding signal (z-score) [15]: 3.09
- glycan array binding signal (z-score) [16]: -0.766
- glycan array binding signal (z-score) [17]: -0.955
- glycan array binding signal (z-score) [18]: 3.2
- glycan array binding signal (z-score) [19]: 1.9
- glycan array binding signal (z-score) [20]: -0.639
- glycan array binding signal (z-score) [21]: 2.75
- glycan array binding signal (z-score) [22]: -0.757
- glycan array binding signal (z-score) [23]: 0.166
- glycan array binding signal (z-score) [24]: -0.725
- glycan array binding signal (z-score) [25]: 0.338
- glycan array binding signal (z-score) [26]: -0.327
- glycan array binding signal (z-score) [27]: -0.442
- glycan array binding signal (z-score) [28]: -0.519
- glycan array binding signal (z-score) [29]: -0.34
- glycan array binding signal (z-score) [30]: -0.209
- glycan array binding signal (z-score) [31]: 2.31
- glycan array binding signal (z-score) [32]: 7.58
- glycan array binding signal (z-score) [33]: -0.031
- glycan array binding signal (z-score) [34]: 0.66
- glycan array binding signal (z-score) [35]: -0.289
- glycan array binding signal (z-score) [36]: -0.522
- glycan array binding signal (z-score) [37]: 0.854
- glycan array binding signal (z-score) [38]: -0.766
- glycan array binding signal (z-score) [39]: 2.85
- glycan array binding signal (z-score) [40]: 4.07
- glycan array binding signal (z-score) [41]: 3.3
- glycan array binding signal (z-score) [42]: -0.524
- glycan array binding signal (z-score) [43]: -0.782
- glycan array binding signal (z-score) [44]: -0.696
- glycan array binding signal (z-score) [45]: -0.809
- glycan array binding signal (z-score) [46]: 0.954
- glycan array binding signal (z-score) [47]: -1.04
- glycan array binding signal (z-score) [48]: -0.786
- glycan array binding signal (z-score) [49]: -0.792
- glycan array binding signal (z-score) [50]: -0.896
- glycan array binding signal (z-score) [51]: 0.349
- glycan array binding signal (z-score) [52]: -0.862
- glycan array binding signal (z-score) [53]: -0.73
- glycan array binding signal (z-score) [54]: -0.363
